What all share (settings): mRNA level, 48 h; actives raise or lower the signal
Read-out in experiment [1]: Nuclear factor NF-kappa-B p105 subunit (Homo sapiens) (UniProt P19838)
In words: LTEA_HepaRG_NFKB1: Life Technologies and Expression Analysis (LTEA) Assay for Nuclear Factor Kappa B Subunit 1 (NFKB1) using HepaRG (AID 2283521).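 Note: TaqMan qRT-PCR transcript normalised to ACTB GAPDH and POLR2A housekeeping genes.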 A digest of the protocol:
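Human HepaRG cells receive eight half-log concentrations, highest 100 uM, for 48 h. NFKB1 expression is then quantified by qRT-PCR and analysed for up- or down-regulation relative to 0.5% DMSO vehicle.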

Read-out in experiment [2]: Protein phosphatase 2A (PPP2R4), PTPA (gene 5524)
In words: LTEA_HepaRG_PPP2R4: Life Technologies and Expression Analysis (LTEA) Assay for Protein phosphatase 2A (PPP2R4) using HepaRG (AID 2283522). A digest of the protocol:
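Gene-expression endpoint in HepaRG hepatic cells: 48 h treatment across eight half-log concentrations up to 100 uM in 0.5% DMSO. PPP2R4 mRNA by qRT-PCR, normalized to three endogenous control genes.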

Read-out in experiment [3]: Phosphatase and tensin (PTEN), PTEN (gene 5728)
The experiment is described as follows: LTEA_HepaRG_PTEN: Life Technologies and Expression Analysis (LTEA) Assay for Phosphatase and tensin (PTEN) using HepaRG (AID 2283523). The essentials: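 HepaRG cells, 48 h after plating, exposed in duplicate for 48 h in serum-free induction medium to 8 half-log concentrations up to 100 uM (0.5% DMSO). PTEN mRNA by qRT-PCR, normalized to ACTB, GAPDH, POLR2A; bidirectional fit versus DMSO.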

Read-out in experiment [4]: solute carrier (SLC22A1), SLC22A1 (gene 6580)
In words: LTEA_HepaRG_SLC22A1: Life Technologies and Expression Analysis (LTEA) Assay for solute carrier (SLC22A1) using HepaRG (AID 2283524). The essentials: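 Differentiated human HepaRG cells in serum-free induction medium, exposed 48 h in duplicate to 8-point half-log series from 100 µM top in 0.5% DMSO. SLC22A1 mRNA by TaqMan qRT-PCR normalized to ACTB, GAPDH, POLR2A; bidirectional fit versus DMSO.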

Read-out in experiment [5]: Pyruvate Dehydrogenase Kinase 4 (PDK4), PDK4 (gene 5166)
In words: LTEA_HepaRG_PDK4: Life Technologies and Expression Analysis (LTEA) Assay for Pyruvate Dehydrogenase Kinase 4 (PDK4) using HepaRG (AID 2283525). The essentials: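 HepaRG cells plated 48 h, then switched to serum-free induction medium and exposed in duplicate for 48 h to 8 half-log concentrations from 100 uM in 0.5% DMSO. PDK4 mRNA measured by qRT-PCR, normalized to ACTB, GAPDH and POLR2A; bidirectional fit versus DMSO.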

Read-out in experiment [6]: NAD(P)H dehydrogenase [quinone] 1 (NQO1), NQO1 (gene 1728)
In words: LTEA_HepaRG_NQO1: Life Technologies and Expression Analysis (LTEA) Assay for NAD(P)H dehydrogenase [quinone] 1 (NQO1) using HepaRG (AID 2283526). The essentials:
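Human HepaRG hepatic cells received chemicals for 48 h in serum-free induction medium with 0.5% DMSO, up to 100 uM. Expression was assessed by TaqMan qRT-PCR against housekeeping controls and fitted bidirectionally against DMSO.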

Read-out in experiment [7]: Nuclear factor erythroid 2-related factor 2 (Homo sapiens) (UniProt Q16236)
The experiment is described as follows: LTEA_HepaRG_NFE2L2: Life Technologies and Expression Analysis (LTEA) Assay for Nuclear factor erythroid 2-related factor 2 (NFE2L2) Transcription Factor using HepaRG (AID 2283527).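 For outcome: TaqMan qRT-PCR transcript level normalised to ACTB GAPDH and POLR2A housekeeping genes.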 The essentials: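 Differentiated human HepaRG cells, serum-free induction medium, exposed 48 h in duplicate to eight half-log concentrations up to 100 uM in 0.5% DMSO. NFE2L2 mRNA by Fluidigm TaqMan qRT-PCR, normalised to ACTB, GAPDH, POLR2A; bidirectional change versus DMSO.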

Read-out in experiment [8]: succinate dehydrogenase complex iron sulfur subunit B (SDHB), SDHB (gene 6390)
The experiment is described as follows: LTEA_HepaRG_SDHB: Life Technologies and Expression Analysis (LTEA) Assay for succinate dehydrogenase complex iron sulfur subunit B (SDHB) using HepaRG (AID 2283528). A digest of the protocol:
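A human HepaRG culture in serum-free induction medium received test chemicals for 48 h over an eight-point range capped at 100 uM. SDHB expression change was quantified by qRT-PCR.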

Read-out in experiment [9]: Signal transducer and activator of transcription 3 (Homo sapiens) (UniProt P40763)
The experiment is described as follows: LTEA_HepaRG_STAT3: Life Technologies and Expression Analysis (LTEA) Assay for Signal transducer and activator of transcription (STAT3) using HepaRG (AID 2283529). The essentials:
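Differentiated HepaRG cells, serum-free induction medium, dosed 48 h in duplicate, 8 half-log concentrations from 100 uM in 0.5% DMSO. STAT3 mRNA by qRT-PCR, normalised to ACTB, GAPDH, POLR2A; bidirectional fit versus DMSO.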

Read-out in experiment [10]: solute carrier (SLCO1B1), SLCO1B1 (gene 10599)
The experiment is described as follows: LTEA_HepaRG_SLCO1B1: Life Technologies and Expression Analysis (LTEA) Assay for solute carrier (SLCO1B1) using HepaRG (AID 2283530). A digest of the protocol:
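Gain or loss of SLCO1B1 mRNA is fitted against the 0.5% DMSO vehicle in human HepaRG liver cells treated 48 h at up to 100 uM in half-log steps. Expression comes from qRT-PCR normalized to endogenous controls.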

Read-out in experiment [11]: sulfotransferase 2A1 (SULT2A1), SULT2A1 (gene 6822)
The experiment is described as follows: LTEA_HepaRG_SULT2A1: Life Technologies and Expression Analysis (LTEA) Assay for sulfotransferase 2A1 (SULT2A1) using HepaRG (AID 2283531). The essentials: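 Cells were plated and cultured 48 h, switched to serum-free induction medium, then dosed in duplicate for 48 h (8 concentrations, max 100 uM). RNA was isolated and SULT2A1 expression measured by qRT-PCR; gain or loss of signal fitted relative to DMSO.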

Read-out in experiment [12]: Transforming Growth Factor (TGFA), TGFA (gene 7039)
In words: LTEA_HepaRG_TGFA: Life Technologies and Expression Analysis (LTEA) Assay for Transforming Growth Factor (TGFA) using HepaRG (AID 2283532). The essentials:
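Differentiated HepaRG cells exposed 48 hours in serum-free induction medium, 0.5% DMSO vehicle, 8-point half-log series from 100 uM, in duplicate. TGFA mRNA by TaqMan qRT-PCR, normalised to ACTB, GAPDH, POLR2A; bidirectional fit versus DMSO.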

Read-out in experiment [13]: Transforming Growth Factor (TGFB1), TGFB1 (gene 7040)
In words: LTEA_HepaRG_TGFB1: Life Technologies and Expression Analysis (LTEA) Assay for Transforming Growth Factor (TGFB1) Transporter using HepaRG (AID 2283533). A digest of the protocol:
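Expression change of TGFB1 in human HepaRG cells is measured after a 48 h chemical exposure, up to 100 uM in 0.5% DMSO vehicle. Curves are fitted in both directions relative to the DMSO baseline.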

Read-out in the next experiment: TIMP1, TIMP1 (gene 7076)
In words: LTEA_HepaRG_TIMP1: Life Technologies and Expression Analysis (LTEA) Assay for TIMP1 using HepaRG (AID 2283534).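 Note: TaqMan qRT-PCR signal normalized to ACTB GAPDH and POLR2A housekeeping genes.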 A digest of the protocol:
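We dosed human liver HepaRG cultures for 48 hours with up to 100 uM test chemical and measured TIMP1 expression by qRT-PCR. Activity in either direction is fitted relative to the 0.5% DMSO vehicle.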

Read-out in experiment [14]: Tumor necrosis factor receptor 1 (TNFRSF1A), TNFRSF1A (gene 7132)
The experiment is described as follows: LTEA_HepaRG_TNFRSF1A: Life Technologies and Expression Analysis (LTEA) Assay for Tumor necrosis factor receptor 1 (TNFRSF1A) using HepaRG (AID 2283535). A digest of the protocol: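 Expression of TNFRSF1A in human HepaRG liver cells was measured by qRT-PCR 48 h after chemical dosing (maximum 100 uM). Bidirectional curve fitting used 0.5% DMSO as baseline.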

Read-out in experiment [15]: Thyroid Hormone Responsive (THRSP), THRSP (gene 7069)
In words: LTEA_HepaRG_THRSP: Life Technologies and Expression Analysis (LTEA) Assay for Thyroid Hormone Responsive (THRSP) using HepaRG (AID 2283536). The essentials:
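Differentiated HepaRG cells treated 48 h in serum-free induction medium with 8 half-log concentrations up to 100 uM (0.5% DMSO), duplicates. THRSP mRNA by TaqMan qRT-PCR normalised to ACTB, GAPDH, POLR2A; bidirectional fit versus DMSO.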

Read-out in experiment [16]: UDP glucuronosyltransferase (UGT1A1), UGT1A1 (gene 54658)
The experiment is described as follows: LTEA_HepaRG_UGT1A1: Life Technologies and Expression Analysis (LTEA) Assay for UDP glucuronosyltransferase (UGT1A1) using HepaRG (AID 2283538). The essentials: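 Human liver HepaRG cultures receive test chemical for 48 h, up to 100 uM in 0.5% DMSO, with phenobarbital induction controls. UGT1A1 mRNA is measured by qRT-PCR and normalized to ACTB, GAPDH and POLR2A.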

Read-out in experiment [17]: UDP glucuronosyltransferase (UGT1A6), UGT1A6 (gene 54578)
The experiment is described as follows: LTEA_HepaRG_UGT1A6: Life Technologies and Expression Analysis (LTEA) Assay for UDP glucuronosyltransferase (UGT1A6) using HepaRG (AID 2283539). A digest of the protocol: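 Endpoint is UGT1A6 transcript induction or loss in a human liver cell line, quantified by TaqMan qRT-PCR 48 h after dosing. Concentrations ran from 100 uM downward in half-log steps in 0.5% DMSO; activity was fitted in both directions versus vehicle.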

Read-out in experiment [18]: X-box binding protein 1 (XBP1), XBP1 (gene 7494)
In words: LTEA_HepaRG_XBP1: Life Technologies and Expression Analysis (LTEA) Assay for X-box binding protein 1 (XBP1) using HepaRG (AID 2283540). The essentials: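 Human HepaRG monolayers receive test chemical for 48 h across an eight-point half-log series starting at 100 uM. XBP1 mRNA gain or loss is scored against DMSO by qRT-PCR.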

Read-out in experiment [19]: Cellular tumor antigen p53 (Homo sapiens) (UniProt P04637)
The experiment is described as follows: LTEA_HepaRG_TP53: Life Technologies and Expression Analysis (LTEA) Assay for Tumor Protein P53 (TP53) using HepaRG (AID 2283537). The essentials:
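Gain or loss of TP53 mRNA signal is scored relative to 0.5% DMSO after 48 h chemical treatment of HepaRG liver cells, tested in duplicate at eight half-log concentrations up to 100 uM.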

Activity calls are given as the source filed them. Rule for the calls: active = hit-call score of the fitted dose curve at least 0.9, where 1 is the maximum; inactive = score below 0.9.

Chain of Signal transducer and activator of transcription 3 (Homo sapiens) (P40763 whole entry, looked up): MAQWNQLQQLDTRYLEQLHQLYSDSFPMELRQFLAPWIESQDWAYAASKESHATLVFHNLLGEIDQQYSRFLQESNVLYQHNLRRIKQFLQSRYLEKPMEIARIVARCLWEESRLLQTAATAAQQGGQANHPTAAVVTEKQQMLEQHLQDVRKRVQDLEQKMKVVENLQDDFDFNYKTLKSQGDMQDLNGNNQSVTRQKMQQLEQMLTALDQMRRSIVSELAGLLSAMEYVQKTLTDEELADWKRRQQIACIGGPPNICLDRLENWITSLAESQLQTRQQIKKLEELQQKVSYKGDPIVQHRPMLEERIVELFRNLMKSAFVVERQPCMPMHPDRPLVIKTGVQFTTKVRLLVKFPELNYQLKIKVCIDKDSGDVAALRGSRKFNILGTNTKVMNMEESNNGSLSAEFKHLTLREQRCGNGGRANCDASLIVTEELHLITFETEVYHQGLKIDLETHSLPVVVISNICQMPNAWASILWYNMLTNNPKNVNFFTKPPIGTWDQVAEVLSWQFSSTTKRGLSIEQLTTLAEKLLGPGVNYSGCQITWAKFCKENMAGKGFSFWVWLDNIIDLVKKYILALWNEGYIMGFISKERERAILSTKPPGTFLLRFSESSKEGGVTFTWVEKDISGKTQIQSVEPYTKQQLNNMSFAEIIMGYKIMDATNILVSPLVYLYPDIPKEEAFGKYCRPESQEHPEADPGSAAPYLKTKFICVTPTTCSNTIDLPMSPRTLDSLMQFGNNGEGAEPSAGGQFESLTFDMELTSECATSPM
Chain of Nuclear factor NF-kappa-B p105 subunit (Homo sapiens) (P19838 whole entry, looked up): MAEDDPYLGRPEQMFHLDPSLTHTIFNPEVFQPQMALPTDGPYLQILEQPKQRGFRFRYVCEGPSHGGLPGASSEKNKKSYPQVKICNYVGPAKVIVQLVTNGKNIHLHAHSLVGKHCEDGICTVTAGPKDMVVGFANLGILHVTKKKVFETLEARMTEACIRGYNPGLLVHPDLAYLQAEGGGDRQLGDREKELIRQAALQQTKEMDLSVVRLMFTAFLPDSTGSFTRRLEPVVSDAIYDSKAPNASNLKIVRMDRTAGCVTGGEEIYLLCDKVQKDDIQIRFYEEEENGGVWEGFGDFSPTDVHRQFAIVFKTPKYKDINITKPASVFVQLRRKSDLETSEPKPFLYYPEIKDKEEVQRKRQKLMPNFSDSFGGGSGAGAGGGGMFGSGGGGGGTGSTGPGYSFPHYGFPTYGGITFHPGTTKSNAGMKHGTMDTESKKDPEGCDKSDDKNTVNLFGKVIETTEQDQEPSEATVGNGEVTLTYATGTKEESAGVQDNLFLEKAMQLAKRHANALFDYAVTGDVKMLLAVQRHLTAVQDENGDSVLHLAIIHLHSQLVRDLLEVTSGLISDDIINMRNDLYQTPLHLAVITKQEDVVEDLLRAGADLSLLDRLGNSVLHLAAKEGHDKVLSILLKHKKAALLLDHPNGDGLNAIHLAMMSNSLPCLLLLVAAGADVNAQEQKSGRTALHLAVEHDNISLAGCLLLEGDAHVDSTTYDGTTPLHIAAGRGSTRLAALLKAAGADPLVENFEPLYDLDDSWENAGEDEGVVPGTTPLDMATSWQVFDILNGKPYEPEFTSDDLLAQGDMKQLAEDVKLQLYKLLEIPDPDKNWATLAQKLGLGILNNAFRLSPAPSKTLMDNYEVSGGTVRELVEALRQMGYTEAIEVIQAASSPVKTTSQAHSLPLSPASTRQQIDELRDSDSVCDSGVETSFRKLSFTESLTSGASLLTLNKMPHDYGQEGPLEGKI
Chain of Nuclear factor erythroid 2-related factor 2 (Homo sapiens) (Q16236 whole entry, looked up): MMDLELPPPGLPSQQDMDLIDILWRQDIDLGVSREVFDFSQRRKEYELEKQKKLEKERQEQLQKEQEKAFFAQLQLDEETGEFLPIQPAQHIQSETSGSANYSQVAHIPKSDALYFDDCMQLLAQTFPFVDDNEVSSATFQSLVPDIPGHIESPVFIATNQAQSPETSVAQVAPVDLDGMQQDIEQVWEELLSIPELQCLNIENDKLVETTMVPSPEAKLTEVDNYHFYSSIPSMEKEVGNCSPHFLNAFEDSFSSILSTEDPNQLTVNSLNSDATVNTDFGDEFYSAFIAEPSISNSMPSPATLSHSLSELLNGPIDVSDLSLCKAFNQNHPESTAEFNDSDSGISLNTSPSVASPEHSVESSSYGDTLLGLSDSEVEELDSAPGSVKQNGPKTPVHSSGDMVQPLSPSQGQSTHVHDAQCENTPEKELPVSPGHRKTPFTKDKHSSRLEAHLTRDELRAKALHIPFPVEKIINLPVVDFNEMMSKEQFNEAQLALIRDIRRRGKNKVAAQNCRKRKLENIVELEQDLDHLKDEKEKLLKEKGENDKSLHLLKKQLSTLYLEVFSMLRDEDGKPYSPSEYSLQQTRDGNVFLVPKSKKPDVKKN
Chain of Cellular tumor antigen p53 (Homo sapiens) (P04637 whole entry, looked up): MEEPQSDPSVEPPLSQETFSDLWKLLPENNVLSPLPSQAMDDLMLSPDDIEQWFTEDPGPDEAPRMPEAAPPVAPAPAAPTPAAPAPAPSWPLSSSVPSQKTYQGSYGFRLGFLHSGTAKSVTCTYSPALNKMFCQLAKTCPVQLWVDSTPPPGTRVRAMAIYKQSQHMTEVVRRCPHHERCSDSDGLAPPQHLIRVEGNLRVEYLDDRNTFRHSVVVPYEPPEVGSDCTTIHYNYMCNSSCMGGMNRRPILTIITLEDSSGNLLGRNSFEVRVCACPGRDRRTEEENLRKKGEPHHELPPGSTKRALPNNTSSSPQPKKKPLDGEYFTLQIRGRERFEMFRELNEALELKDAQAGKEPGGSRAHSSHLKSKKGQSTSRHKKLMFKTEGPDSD

Consider `CC(C)(C)c1cccc(C(C)(C)C)c1O`, for which the call in [1], in [2], in experiment [3], in experiment [4], in [5] and in experiment [6] was inactive. The call in [7], in experiment [8], in experiment [9], in experiment [10], in [11] and in [12] was inactive. For the same compound, the outcome is “inactive” in experiment [13]; “inactive” with TIMP1, TIMP1 (gene 7076); “inactive” in [14]; “inactive” in [15]; “inactive” in experiment [16]; “inactive” in [17]. Also, the result in experiment [18] was inactive.
As for `CC[C@H](c1ccc(O)cc1)[C@@H](CC)c1ccc(O)cc1`, the outcome in [1] was “inactive”; in [3], “inactive”; in the experiment with TIMP1, TIMP1 (gene 7076), “inactive”; in experiment [15] it was “inactive”; in experiment [17], “inactive”. Further, the AC50 was 82.8 µM (active) in [2]; 71.4 µM (active) in experiment [4]; 80.4 µM (active) in experiment [5]; 81.8 µM (active) in experiment [6]; 78.8 µM (active) in experiment [7]; 79.4 µM (active) in experiment [8]. Moreover, the AC50 in experiment [9] is 93.8 µM (active); in experiment [10], 92.8 µM (active); in [11], 79.7 µM (active); in experiment [13] it was 79.5 µM (active); in experiment [14], 93.4 µM (active); in experiment [19] it was 80.1 µM (active). Besides, the AC50 was 83.3 µM (active) in experiment [16] and 85.6 µM (active) in [18].
Turning to `c1ccc2c(c1)ccc1ccccc12`, the result in [1], in experiment [2], in experiment [3], in experiment [4], in experiment [5] and in experiment [6] was inactive. Also, the outcome in [7], in experiment [8], in experiment [9], in experiment [10], in experiment [11] and in experiment [13] was inactive. For the same compound, the outcome with TIMP1, TIMP1 (gene 7076) was “inactive”; in experiment [14], “inactive”; in experiment [15], “inactive”; in experiment [17], “inactive”; in experiment [18], “inactive”. The concentration at half-maximal activity (AC50) in experiment [16] was 7.77 µM (active).

Values taken from PubChem BioAssay (EPA / NIEHS).
